Screening results as filed in PubChem.
Compounds with a hit are over-represented: about 7.2% of the library has one in this group of screens.
AHR act – activates the human aryl hydrocarbon receptor; P35869; AHR-responsive luciferase reporter cells, luminescence; activation, % at 5 µM; 2.5% of 320,000 active; AID 2796; in the data active = activation above about 47%;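 also: 0% = vehicle wells and 100% = reference agonist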
ALR inh – blocks human ALR sulfhydryl oxidase activity; 3.8% of 290,000 active; inhibition, % (concentration not given with the values); purified ALR, DTT oxidation, H2O2 HRP-luminol luminescence;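 active = mean replicate inhibition above about 79%, with every replicate also reaching it, limit read from the data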
Target sequence (P55789 whole entry, looked up): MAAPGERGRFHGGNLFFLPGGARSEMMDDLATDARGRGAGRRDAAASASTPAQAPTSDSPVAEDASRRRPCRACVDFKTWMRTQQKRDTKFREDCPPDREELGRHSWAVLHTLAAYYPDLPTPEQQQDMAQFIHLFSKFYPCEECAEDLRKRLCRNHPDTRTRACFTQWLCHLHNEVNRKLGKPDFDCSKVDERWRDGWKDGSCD
VLA-4 inh – inhibition in a human VLA-4 binding assay; P13612; VLA-4 expressing cells, ligand binding flow cytometry; inhibition, % (about 7 µM as worked out from the volumes in the protocol); 0.2% of 330,000 active; AID 2557; in the data active = inhibition above about 50%
Bfl-1 A1 inh – inhibitors of the anti-apoptotic protein A1, read as caspase activation; MEF A1-2A-BIM cells, Caspase-Glo 3/7 luminescence, 3 h; percent of clofoctol response, vehicle zero; AID 2462; 0.066% of 330,000 active; caspase activation, % (test concentration not listed);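 active = over half of replicate activation scores above 10%, or exactly half above 10 with the replicate mean above 10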
SUMO Mot1 rescue – blocks SUMOylation pathway, rescuing yeast Mot1-301 growth. AID 2716. growth rescue, % at 18.8 µM. 1% of 320,000 active. S. cerevisiae Mot1-301 growth rescue, ATP luminescence, 38.5C; percent above DMSO median, 100 means doubled;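 active = every valid replicate shows activation above 250% relative to neutral control wells; inactive = the rest, any valid replicate at or below 250%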;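 also: OY570 slx delta 5 strain wells were the positive control but not used for scaling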
Efflux pump inh – antifungal efflux pump inhibition, Nile Red retention; S. cerevisiae Candida pump triplex; inhibition, % at 10 µM; 0.44% of 330,000 active; AID 485275;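 active = plate passing quality check with inhibition over a set limit, or well fluorescence over plate mean plus 4 SD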;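 also: Nile Red retained in pooled yeast measured as flow cytometry median fluorescence; 0% = buffer negative control and 100% = Enniatin B positive control; higher means more Nile Red kept so more efflux inhibition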
Starred values were filed as active, the others as inactive.

How did C[C@H](CO)N1C[C@H](C)[C@@H](CN(C)S(=O)(=O)c2ccccc2)Oc2ccc(NC(=O)CCC(F)(F)F)cc2C1=O do in these assays?
AHR act: -1; ALR inh: -1; VLA-4 inh: 4; Bfl-1 A1 inh: 1; SUMO Mot1 rescue: -13; Efflux pump inh: 0

What do the screens show for `O=C(N/N=C\C=C\c1ccco1)c1cc(-c2ccc3ccccc3c2)n[nH]1`?
AHR act: 30; ALR inh: -4; VLA-4 inh: 4; Bfl-1 A1 inh: 0; SUMO Mot1 rescue: 594*; Efflux pump inh: 0

How did O=C(CSc1ncnc2nc[nH]c12)c1ccc(Cl)cc1 do in these assays?
AHR act: 25; ALR inh: 87*; VLA-4 inh: -22; Bfl-1 A1 inh: 1; SUMO Mot1 rescue: 8; Efflux pump inh: 0

What do the screens show for `COc1ccc(CN2CCN(CCc3ccccc3)C(CCO)C2)c(O)c1` (stereo not given)?
AHR act: 3; ALR inh: 4; VLA-4 inh: 15; Bfl-1 A1 inh: -1; SUMO Mot1 rescue: 19; Efflux pump inh: 0

What do the screens show for `O=C(CN1C(=O)NC2(CCc3ccccc32)C1=O)c1ccc(Br)cc1` (stereo not given)?
AHR act: 3; ALR inh: -4; VLA-4 inh: 5; Bfl-1 A1 inh: 0; SUMO Mot1 rescue: 278*; Efflux pump inh: 0

Results for Cc1ccc(C2=NNC(c3ccc(Cl)cc3)=Nc3ccccc32)o1 ?
AHR act: 50*; ALR inh: -8; VLA-4 inh: 15; Bfl-1 A1 inh: 0; SUMO Mot1 rescue: 0; Efflux pump inh: 0

Results for Cc1ccc(-c2nn(-c3cc(Cl)ccc3[N+](=O)[O-])c(=O)c3ccccc23)cc1C ?
AHR act: 0; ALR inh: -2; VLA-4 inh: -2; Bfl-1 A1 inh: 1; SUMO Mot1 rescue: 0; Efflux pump inh: 0

Results for CCN(CC)CCn1c2c(c(SCC(=O)Nc3ccc(F)c(F)c3)nc1=O)CCC2 ?
AHR act: 0; ALR inh: 92*; VLA-4 inh: 22; Bfl-1 A1 inh: 1; SUMO Mot1 rescue: -17; Efflux pump inh: 0

How did C=CC[N+]1(CC=C)CCOCC1 do in these assays?
AHR act: 0; ALR inh: -10; VLA-4 inh: 4; Bfl-1 A1 inh: 8.6*; SUMO Mot1 rescue: 37; Efflux pump inh: 0

How did CCOC(=O)N1CCN(C(=O)c2ccc3c(c2)N(Cc2ccccc2)CCS3)CC1 do in these assays?
AHR act: 3; ALR inh: 98*; VLA-4 inh: -11; Bfl-1 A1 inh: 0; SUMO Mot1 rescue: 4; Efflux pump inh: 0

Results for CCN(CC)c1ccc(NC(=O)CCNS(=O)(=O)c2ccc3c(c2)CCC(=O)N3)c(C)c1 ?
AHR act: 2; ALR inh: 99*; VLA-4 inh: -21; Bfl-1 A1 inh: -1; SUMO Mot1 rescue: 6; Efflux pump inh: 0

How did COc1cccc2[nH]c3c(N4CCC(C(N)=O)CC4)ncnc3c12 do in these assays?
AHR act: 3; VLA-4 inh: -9; Bfl-1 A1 inh: 1; SUMO Mot1 rescue: 1; Efflux pump inh: 0

Results for CC(=O)Nc1ccc(C23CC4CC(CC(C4)C2)C3)cc1 ?
AHR act: -6; ALR inh: -31; VLA-4 inh: 5; Bfl-1 A1 inh: 0; SUMO Mot1 rescue: 17; Efflux pump inh: 0

How did COC(=O)c1cc(COC(=O)c2nc3nccc(C)n3n2)oc1C do in these assays?
AHR act: -1; ALR inh: -6; VLA-4 inh: 6; Bfl-1 A1 inh: 0; SUMO Mot1 rescue: -4; Efflux pump inh: 0

What do the screens show for `O=C(CCS(=O)(=O)c1ccc(Br)cc1)N1CCN(c2ccccc2)CC1`?
AHR act: 4; ALR inh: 99*; VLA-4 inh: 8; Bfl-1 A1 inh: 1; SUMO Mot1 rescue: -2; Efflux pump inh: 0

Results for Cc1ccc(NC(=O)c2cc(NC(=O)/C=C\C(=O)O)ccc2N2CCCCC2)cc1 ?
AHR act: 36; ALR inh: 99*; VLA-4 inh: -1; Bfl-1 A1 inh: -1; SUMO Mot1 rescue: 7; Efflux pump inh: 0

Results for Cc1cc(C(=O)NNc2ccc(C)c(C)c2)no1 ?
AHR act: 2; ALR inh: 99*; VLA-4 inh: 13; Bfl-1 A1 inh: 1; SUMO Mot1 rescue: 236; Efflux pump inh: 0

Results for Cc1cc(C)n2nc(SCc3nnc(-c4ccc(F)cc4)o3)nc2n1 ?
AHR act: 1; ALR inh: -9; VLA-4 inh: 8; Bfl-1 A1 inh: 1; SUMO Mot1 rescue: 3; Efflux pump inh: 0

What do the screens show for `COc1ccc(OCc2cccc(C(=O)NN)c2)cc1`?
AHR act: 2; ALR inh: -1; VLA-4 inh: -8; Bfl-1 A1 inh: -2; SUMO Mot1 rescue: -3; Efflux pump inh: 0

Results for COC(=O)c1ccc(NC(=S)Nc2ccc(O)cc2)cc1 ?
AHR act: 2; ALR inh: 99*; VLA-4 inh: 7; Bfl-1 A1 inh: 0; SUMO Mot1 rescue: -1; Efflux pump inh: 0

Results for CCOc1ccccc1CNC(=O)c1c([N+](=O)[O-])c(C)nn1C ?
AHR act: 61*; ALR inh: 3; VLA-4 inh: -6; Bfl-1 A1 inh: -1; SUMO Mot1 rescue: -21; Efflux pump inh: 1

What do the screens show for `Cc1ccc(-n2cc(-c3ccc([N+](=O)[O-])cc3)[nH]c2=S)c(C)c1`?
AHR act: 2; ALR inh: -16; VLA-4 inh: 9; Bfl-1 A1 inh: 1; SUMO Mot1 rescue: 15; Efflux pump inh: 0

How did COCCn1c(SC(C)C(=O)NCC2CCCO2)nc2scc(-c3ccc(F)cc3)c2c1=O (stereo not given) do in these assays?
AHR act: -4; ALR inh: 0; VLA-4 inh: 3; Bfl-1 A1 inh: 0; SUMO Mot1 rescue: 69; Efflux pump inh: 0

What do the screens show for `Cc1ccc(-c2nc(CS(=O)CC(=O)NCc3ccc(Cl)cc3)c(C)o2)cc1` (stereo not given)?
AHR act: 4; ALR inh: 54; VLA-4 inh: 0; Bfl-1 A1 inh: 1; SUMO Mot1 rescue: 18; Efflux pump inh: 0

Results for Cc1ccc(/C=c2\sc3nc(-c4ccco4)nn3c2=O)o1 ?
AHR act: 13; ALR inh: inconclusive; VLA-4 inh: -13; Bfl-1 A1 inh: 1; SUMO Mot1 rescue: -1; Efflux pump inh: 0

Results for O=C(O)c1cnn(-c2nc(-c3cccc(F)c3)cs2)c1C(F)(F)F ?
AHR act: 10; ALR inh: 11; VLA-4 inh: 5; Bfl-1 A1 inh: 0; SUMO Mot1 rescue: -10; Efflux pump inh: 0

Results for N=c1c2c3c(sc2ncn1Cc1ccccc1)CCCC3 ?
AHR act: 7; ALR inh: -7; VLA-4 inh: 0; Bfl-1 A1 inh: 0; SUMO Mot1 rescue: -18; Efflux pump inh: -5

Results for Cc1onc(-c2ccccc2Cl)c1C(=O)NNC(=O)c1ccccc1F ?
AHR act: 4; ALR inh: -5; VLA-4 inh: 1; Bfl-1 A1 inh: 1; SUMO Mot1 rescue: 4; Efflux pump inh: 0
